Results filed as inconclusive are left out. A number with no mark means an inactive call. Calls come from the whole dose curve; as a rule, active = well fitted inhibition curve with a large enough effect; inconclusive = small, poorly fitted or top-dose-only effect; inactive = flat fitted curve, though single readings scatter.
% is set by controls: 0 for no effect and ±100 for the full control effect.

Sequence of Calcium and integrin-binding protein 1 (Homo sapiens) (Q99828 whole entry, looked up): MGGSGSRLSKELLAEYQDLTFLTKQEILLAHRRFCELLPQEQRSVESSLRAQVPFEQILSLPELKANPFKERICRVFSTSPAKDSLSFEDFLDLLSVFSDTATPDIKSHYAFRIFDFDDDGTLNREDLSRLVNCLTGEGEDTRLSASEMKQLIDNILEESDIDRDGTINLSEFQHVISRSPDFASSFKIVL

This test addresses Calcium and integrin-binding protein 1 (Homo sapiens) (UniProt Q99828). The experiment in a line: Primary qHTS for Identification of Calcium Integrin Binding Protein 1 (CIB1) Competitor (AID 1508620). Note: top concentration of the series differs between compounds. Particulars: CIB1-GST / FITC-alphaIIb peptide fluorescence polarization; series mostly up to 114 µM; activity change, negative = inhibition: at the top concentration. The essentials:
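Fluorescence polarization competition: GST-tagged CIB1 (1 uM final) preincubated with compound 15 min at room temperature, then FITC-labelled alphaIIb peptide (100 nM final) added. After 15 min at room temperature, polarization read at Ex 480/Em 540.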
In general terms: In qHTS, concentration-response curves come from the screen itself.
As to `Cc1cc(N[S+](=O)([O-])c2cc3c(cc2Cl)NC(=O)CO3)ccc1Br`, the “activity change, negative = inhibition” value is -6.83%.
For the compound `COc1ccc(C2c3c(ncn(CCN4CCOCC4)c3=N)Oc3ccc4ccccc4c32)cc1OC` (stereo unspecified), the “activity change, negative = inhibition” value was 6.83%.
The value for `Nc1ccc2c(c1)S(=O)(=O)NC2=O` was -7.25%; that for `COc1ccc(-c2cncc(NC(=O)c3cccs3)c2)cc1OC` was 2.31%.
As for `Cc1cc(C)n2ncc(C(=O)Nc3ccc(C#N)cc3)c2n1`, the “activity change, negative = inhibition” value is 5.01%.
As for `COc1cccc(C2=Nn3c(nnc3-c3cccc(OC)c3)SC2)c1`, the “activity change, negative = inhibition” value is 3.08%.

The values above are taken from PubChem BioAssay (NCATS).
